The results in this text go back to PubChem BioAssay AID463173 (ICCB-Longwood Screening Facility, Harvard Medical School, 2010).

Among all 52,000 compounds or so, about 4,300 (8.3%) were called active. No stated cut-off is given here; in the data, active means survival mostly below about 52% (no sharp cut-off); inactive means mostly above about 56%. The list comes from a sample in which actives are over-represented; it also holds similar structures and randomly drawn compounds.

This test deals with DeltatarO mutant. Put plainly: growth inhibition of S. aureus wild type versus tarO mutant, primary screen, teichoic acid synthesis inhibitors, RN4220, OD600 (AID 463173). As to conditions: OD600, 18 h, active compounds read low, screened at 18.75 µg/mL (by protocol).
As for `COC(=O)c1ccccc1NC(=O)C1(c2cccs2)CCOCC1`, the survival was 83% (inactive).

For `O=C(NCCc1ccc(Cl)cc1)c1nnc(Cc2ccc(Cl)cc2Cl)o1`, the survival is 96% (inactive).

`O=c1c2oc3ccccc3c2n(Cc2ccc(Cl)cc2)c(=O)n1Cc1ccc2c(c1)OCO2`: the survival was 66% (inactive).

In the case of `Cc1nc2c(-c3ccccc3)c(C)nn2c(C)c1CCC(=O)NCc1cccc(Cl)c1`, the survival was 109% (inactive).

As to `COc1ccc(-c2cc(C(F)(F)F)n3nc(-c4ccccc4)cc3n2)cc1OC`, the survival was 61% (inactive).

As for `COC(=O)c1ccc(-n2c(CCC(=O)O)ccc2-c2ccc(C)cc2)cc1`, the survival was 49% (inactive).

Regarding `CCOc1ccc(NS(=O)(=O)c2cc(Br)cc3c2N(C(=O)C2CC2)CC3)cc1`, the survival was 79% (inactive).

As for `COc1ccc(NC(=O)C(Cc2ccccc2)NS(=O)(=O)c2ccc3c(c2)CCN3C(C)=O)cc1` (stereo unspecified), the survival was 72% (inactive).

For the compound `COc1ccc(NC2=C(c3ccccc3)C(=O)c3ccccc32)cc1Cl`, the survival was 116% (inactive).

Regarding `S=c1nc(Cc2cccs2)[nH]c2ccccc12`, the survival was 100% (inactive).

In the case of `COc1cc(OC)c(NC(=O)CCCn2nc(C)c3c(C)n(-c4ccccc4)nc3c2=O)cc1Cl`, the survival was 32% (active).

As to `Cc1ccc(-c2csc(=Nc3ccccc3)n2Cc2ccc3c(c2)OCO3)cc1C`, the survival is 112% (inactive).

Regarding `Cc1ccc2c(CC(=O)Nc3cccc(C(F)(F)F)c3)coc2c1`, the survival is 1% (active).

For the compound `O=C(Cn1c(=O)c2cc(Cl)ccc2n2nncc12)Nc1ccccc1`, the survival is 75% (inactive).

Regarding `COc1ccc(NC(=O)Cn2c(=O)n(CCc3ccccc3)c(=O)c3sc4ccccc4c32)cc1`, the survival is 76% (inactive).

In the case of `CCCN1C(=O)C(O)(CC(=O)c2ccc(OC)c(OC)c2)c2ccccc21` (stereo unspecified), the survival is 146% (inactive).

As for `Cc1ccc2cccc(NC(=O)C(C)Oc3ccc(C)c(C)c3)c2n1` (stereo unspecified), the survival was 56% (inactive).

Consider `NC(=O)CSc1nnnn1C1CCCCC1`, for which the survival is 71% (inactive).

Turning to `COc1ccc(NC(=O)Cn2c(SCc3cc(C)ccc3C)nc3ccncc32)c(OC)c1OC`, the survival is 61% (inactive).

On to `COc1cc(NS(=O)(=O)c2cc3[nH]c(=O)[nH]c3cc2C)cc(OC)c1OC`, for which the survival was 37% (active).

Regarding `CC(NC(=O)Nc1cc(Cl)ccc1Cl)c1c(-n2cccc2)sc2c1CCCC2` (stereo unspecified), the survival is 72% (inactive).

On to `CCCCCc1nn2cc(-c3ccccc3)nc2s1`, for which the survival was 105% (inactive).

Take `CCOC(=O)CNC(=O)Nc1cc(C(=O)NCc2ccc(C(C)C)cc2)ccc1N1CCCC1`: the survival was 93% (inactive).

As to `CCCNC(=O)CN1C(=O)COc2ccc(S(=O)(=O)N3CCC(C)CC3)cc21`, the survival is 121% (inactive).

Consider `COc1ccc(NC(=O)CSc2nnc(-c3ccncc3)n2-c2ccccc2)cc1`, for which the survival was 77% (inactive).

`COc1ccc(N2CCN(c3oc(/C=C/c4cc(OC)c(OC)c(OC)c4)nc3C#N)CC2)cc1`: the survival is 49% (active).

For `CCOc1ccc(N2CC(c3nc4ccccc4n3Cc3cccc(Cl)c3)CC2=O)cc1` (stereo unspecified), the survival was 37% (active).

Regarding `O=C1CC(N2CCCC2)C(=O)N1c1ccccc1` (stereo unspecified), the survival was 96% (inactive).

Turning to `O=C(Nc1nc2ccc(Cl)cc2s1)c1cc(=O)c2ccccc2o1`, the survival is 32% (active).

On to `Cc1nc2ccn(Cc3cccnc3)c(=O)c2cc1C(=O)NCc1ccccc1`, for which the survival is 72% (inactive).

For the compound `COCCCN1C(=O)c2oc3ccccc3c(=O)c2C12C(=O)N(C)c1ccccc12` (stereo unspecified), the survival is 64% (inactive).

As for `Cn1c(=O)[nH]c(=O)c2[nH]c(NCCO)nc21`, the survival is 80% (inactive).

For `COc1ccc(CN2C3CCCC2CC(NC(=O)NC2CCCCC2)C3)cc1` (stereo unspecified), the survival was 85% (inactive).

Turning to `CN(C)S(=O)(=O)c1ccc2c(c1)nnn2CCNC(=O)Nc1ccc(Br)cc1`, the survival was 83% (inactive).

Take `Cc1cccc(NC(=O)Cn2c(=O)n(CCCCCC(=O)NCc3ccccc3)c(=O)c3sccc32)c1`: the survival was 62% (inactive).

For the compound `COc1cc(C(CC(=O)Nc2cc(C)ccn2)N2Cc3ccccc3C2=O)cc(OC)c1OC` (stereo unspecified), the survival is 76% (inactive).

As for `Cc1[nH]c2c(C)cccc2c1CCNC(=O)c1cc2ccccc2oc1=O`, the survival was 86% (inactive).

Consider `Cc1ccccc1CNC(=O)c1ccc(Cn2c(SCc3cccc(F)c3)nc3cccnc32)cc1`, for which the survival is 89% (inactive).

For the compound `CC(CCc1ccccc1)NC(=O)CSc1n[nH]c(-c2ccccc2)n1` (stereo unspecified), the survival is 94% (inactive).

As to `O=C(CSc1nc2c(c(=O)[nH]1)CCC2)Nc1cccc(O)c1`, the survival is 86% (inactive).

With `CCc1ccc(OCCn2c(C3CC(=O)N(Cc4ccc(F)cc4)C3)nc3ccccc32)cc1` (stereo unspecified), the survival is 3% (active).

On to `O=C(Nc1cccc(C(F)(F)F)c1)Nc1cccs1`, for which the survival was -3% (active).

With `CCc1ccccc1NC(=O)Cn1nnc2sc3c(c2c1=O)CCC(C(C)(C)C)C3` (stereo unspecified), the survival is 47% (active).

As for `O=C(NCc1ccccc1)N1CCc2c(sc3c2CCCC3)C1c1ccccc1` (stereo unspecified), the survival is 75% (inactive).

As for `COc1cc(C2c3c(-c4cc(C)ccc4O)n[nH]c3C(=O)N2Cc2ccco2)cc(OC)c1OC` (stereo unspecified), the survival was 66% (inactive).

On to `CCN(CC)CCn1c(-c2ccccc2)csc1=Nc1ccccc1`, for which the survival is 42% (active).

As for `Cc1ccc(CCNC(=O)CSCc2nc(-c3ccc(C)cc3)oc2C)cc1`, the survival is 26% (active).

Regarding `CCC(C)Nc1ncnc2c1cnn2-c1ccc(F)cc1` (stereo unspecified), the survival was 72% (inactive).

On to `CCCCS(=O)(=O)c1oc(-c2cccs2)nc1S(=O)(=O)c1ccccc1`, for which the survival was -5% (active).

`Cc1ccccc1NS(=O)(=O)c1ccc2[nH]c3c(c2c1)CCCCC3`: the survival is 89% (inactive).

Turning to `Cc1cccc(NC(=O)CN2c3ccccc3S(=O)(=O)c3ccccc32)c1C`, the survival was 0% (active).

With `COc1ccc(C2C=C(c3ccccc3)Nc3nc(NC(C)=O)nn32)cc1` (stereo unspecified), the survival is 53% (inactive).

For `CCn1c(=O)cc(SCC(=O)NCc2cccc(Cl)c2)c2ccccc21`, the survival is 38% (active).

With `CN1CCN(C2(CNC(=O)c3ccc([N+](=O)[O-])cc3)CCCCC2)CC1`, the survival is 102% (inactive).

Take `CCOc1ccc(C(=O)N2CCC(c3nc(-c4ccc(S(=O)(=O)N5CCCC5)cc4)no3)CC2)cc1`: the survival is 92% (inactive).

As for `Cn1c(C(=O)NCc2cccc(F)c2)cc2cc(S(=O)(=O)N3CCCCC3)ccc21`, the survival was 81% (inactive).

On to `CC(=O)c1ccc(NC(=O)c2noc3c2CSc2ccccc2-3)cc1`, for which the survival is 54% (inactive).

Consider `CCc1ccc(NC(=O)C2(c3cccs3)CCOCC2)cc1`, for which the survival is 73% (inactive).

`Cc1cc(C)cc(NC(=O)C(C)N2Cc3ccccc3C2=O)c1` (stereo unspecified): the survival was 91% (inactive).

As for `Cc1ccc(CN(Cc2cccn2-c2nnc(N3CCCC3=O)s2)C(=O)Nc2ccccc2Cl)cc1`, the survival is 104% (inactive).

For `O=C(Nc1ccc2nsnc2c1)C1CC1`, the survival is 89% (inactive).
